SMILES strings stand for the structures. Among all 10,000 compounds or so, about 320 (3.2%) were called active. The sample holds actives, similar compounds and a random draw of the others, so the mix is not that of the screen. Unmarked numbers belong to inactive results. No stated cut-off is given here; in the data, active means CPE inhibition mostly above about 9.1% (no sharp cut-off); inactive means mostly below about 7.2%.

The experiment can be described thus: Dengue virus cytopathic effect inhibitors, cell-based, CPE readout, HTS (AID 540333). The note with it: Dengue virus CPE inhibition in host cells, at 20 µM; active compounds read high. For orientation: Cytopathic effects are the visible damage that an infection or toxin causes in cultured cells.
For `CNC(=S)N(CCc1ccc(OC)c(OC)c1)Cc1cc2c(C)cc(C)cc2[nH]c1=O`, the CPE inhibition entry is “inactive”.

As for `C/C(=N\NC(=O)CSc1nnc(C)s1)c1ccc(Cl)cc1`, the CPE inhibition entry was “inactive”.

In the case of `CCN(Cc1ccccc1)c1ccc(/C=N/NC(=S)NC(C)C)cc1`, the CPE inhibition was 30.1% (active).

As for `Nc1nccnc1C(=O)OCC(=O)Nc1cccc(S(=O)(=O)N2CCCCC2)c1`, the CPE inhibition entry was “inactive”.

On to `CC(C)[C@H](NC(=O)c1ccccc1)C(=O)OCC(=O)N1CCCCCC1`, for which the CPE inhibition was 1.74%.

With `Cc1ccc(N2C(=O)[C@@H]3C(C(=O)C(c4ccccc4)c4ccccc4)=NN[C@@H]3C2=O)cc1`, the CPE inhibition was 0.425%.

`CCOP(=O)(OCC)C(NC(=O)Nc1ccc(Cl)cc1)c1ccccc1` (stereo not drawn): the CPE inhibition was 0.17%.

With `CC1=C(C#N)C(c2ccccc2)C2=C(N1)c1ccccc1C2=O` (stereo not drawn), the CPE inhibition was 1.29%.

For `c1ccc2c(c1)CCN(c1nc(CN3CCOCC3)nc3sc4c(c13)CCCC4)C2`, the CPE inhibition is 7.32%.

For the compound `COc1ccc(/C=N/N2CCN(C3c4ccccc4-c4ccccc43)CC2)cc1OC`, the CPE inhibition was 0.5%.

For `S=C(Nc1ccc(Br)cc1)NC1CCCCC1`, the CPE inhibition was 4.99%.

Consider `O=C(CN1CCN(c2ccccc2)CC1)Nc1ccccc1Sc1ccccc1`, for which the CPE inhibition is 15.7% (active).

Take `C#Cc1ccc([C@@H]2C=C(C(=O)O)O[C@H](OCC)[C@H]2CCCO)cc1`: the CPE inhibition was 1.06%.

For the compound `Cc1ccc(NS(=O)(=O)c2ccc3c(c2)C(=O)c2ccccc2C3=O)c(C)c1`, the CPE inhibition was 4.82%.

Take `CCNc1ccc(C(=O)OCC(=O)NCc2ccc(C)cc2)cc1[N+](=O)[O-]`: the CPE inhibition was 0.91%.

As for `Cc1cc(C)nc(NC(=NCCc2c[nH]c3ccccc23)NC(=O)Nc2ccc(Cl)c(Cl)c2)n1`, the CPE inhibition was 7.48%.

Turning to `Cc1ccc(C(=O)Nc2nnc(SCC(=O)N3CCCc4ccccc43)s2)cc1`, the CPE inhibition was 0.06%.

As for `C=CCn1c(C)cc(C(=O)COC(=O)[C@@H](NC(=O)c2ccccc2Cl)C(C)C)c1C`, the CPE inhibition entry was “inactive”.

As for `O=C(OC(C(=O)Nc1ccc(Cl)cc1C(F)(F)F)c1ccccc1)c1c(Cl)cccc1Cl` (stereo not drawn), the CPE inhibition was 21.7% (active).

For the compound `S=C1NCCOCCNC(=S)NCCOCCOCCOCCN1`, the CPE inhibition entry was “inactive”.

Turning to `C[C@H](NS(=O)(=O)c1ccc(Cl)cc1)C(=O)OCC(=O)NC(=O)Nc1ccc2c(c1)OCCO2`, the CPE inhibition was 0.475%.

In the case of `CSc1n[nH]c2nc3c(c(=O)n12)C1(CCCC1)Cc1ccccc1-3`, the CPE inhibition result was “inactive”.

Consider `COC(=O)c1ccccc1NC(=O)C1CCCO1` (stereo not drawn), for which the CPE inhibition is 3.31%.

As to `COc1ccc(N(C(=O)CS(=O)CC(=O)Nc2ccc(F)cc2)C(C(=O)NC2CCCCC2)c2cccs2)cc1` (stereo not drawn), the CPE inhibition was 0.1%.

In the case of `O=C(NC(=S)Nc1cccc(NC(=O)c2ccccc2)c1)c1cccc([N+](=O)[O-])c1`, the CPE inhibition is 0.91%.

In the case of `O=C(NCCc1nc2ccccc2[nH]1)/C(=C/c1ccc2c(c1)OCO2)NC(=O)c1ccccc1`, the CPE inhibition entry was “inactive”.

Take `CC1(C)C=C(c2ccc(C=O)s2)CC(C)(C)N1C=O`: the CPE inhibition is 0.13%.

As for `C/C(=N\NC(=O)c1ccccc1-n1cccc1)C1CC1`, the CPE inhibition is 0.14%.

Take `COc1ccc2c(c1)C(=O)N1[C@H]3c4cc(OC)ccc4OC[C@@H]3[C@H](c3ccccc3)[C@]1(C)C(=O)N2`: the CPE inhibition is 7.37%.

As to `CN(Cc1cccc(Cl)c1Cl)C(=O)c1ccc(NC(=O)CC#N)cc1`, the CPE inhibition entry was “inactive”.

On to `Cc1nnc(SCc2cc(=O)oc3ccc4ccccc4c23)n1Cc1ccccc1`, for which the CPE inhibition entry was “inactive”.

Consider `Cc1cc(NC(=O)CCc2ccccc2)c([N+](=O)[O-])cc1C`, for which the CPE inhibition result was “inactive”.

On to `COC(=O)c1c(NC(=O)CN(c2ccccc2)S(C)(=O)=O)sc2c1CCCC2`, for which the CPE inhibition is 18% (active).

Regarding `CCn1cc([N+](=O)[O-])c(C(=O)N2N=C(c3ccccc3)CC2c2ccc([N+](=O)[O-])cc2)n1` (stereo not drawn), the CPE inhibition is 1.99%.

Take `Cc1ccc(/C=C2\SC(=S)N(CCCC(=O)Nc3nccs3)C2=O)cc1`: the CPE inhibition was 0.46%.

As to `CN(CC(=O)Nc1ccc(F)cc1)c1ccc(S(=O)(=O)N2CCCCC2)cc1[N+](=O)[O-]`, the CPE inhibition was 2.78%.

In the case of `CCOc1ccc(NC(=O)CNC(=O)COc2ccccc2)cc1`, the CPE inhibition is 0.38%.

Consider `O=[N+]([O-])c1ccc(N2CCOCC2)cc1SCc1ccco1`, for which the CPE inhibition is 0.08%.

As for `CC(=O)c1c(C)[nH]c(C(=O)Nc2nc(-c3ccc(Cl)cc3)cs2)c1C`, the CPE inhibition is 26.9% (active).

As for `O=C(CSc1nnc(SCc2cccc3ccccc23)s1)N/N=C/c1c[nH]c2ccccc12`, the CPE inhibition was 23.8% (active).

On to `Cc1ccc([N+](=O)[O-])cc1S(=O)(=O)NCCc1c(C)[nH]c2c(C)cccc12`, for which the CPE inhibition was 0.035%.

Consider `CCOC(=O)/C=C(/C)N1N=C(c2ccc(OC)cc2)CC1c1cccc([N+](=O)[O-])c1` (stereo not drawn), for which the CPE inhibition was 0.895%.

On to `CCOc1ccc(/C=C2\SC(N3CCc4ccccc4C3)=NC2=O)cc1`, for which the CPE inhibition was 17.6% (active).

With `Cc1cccc(Oc2nc(CN3CCOCC3)nc3sc4c(c23)CCCC4)c1`, the CPE inhibition was 15.4% (active).

With `O=C(Nc1nc2ccc3ccccc3c2s1)c1ccc(N2CCCCC2)c([N+](=O)[O-])c1`, the CPE inhibition was 13.2% (active).

Turning to `CCc1cccc(C)c1NC(=O)CSc1nc(-c2ccccc2F)nc2nc[nH]c12`, the CPE inhibition entry was “inactive”.

Take `O=C(COc1ccccc1[N+](=O)[O-])N/N=C/c1cccs1`: the CPE inhibition result is “inactive”.

As to `CN(C)S(=O)(=O)c1cccc(NC(=O)CCSc2ccc(Cl)cc2)c1`, the CPE inhibition entry is “inactive”.

For the compound `c1ccc2sc(Nc3nc4cc5c(cc4s3)OCO5)nc2c1`, the CPE inhibition is 0.275%.

Regarding `CCCCCCSc1ccc([C@@H]2[C@@H]3C(=O)N(CC)C(=O)[C@@H]3[C@]3(C(=O)OC)CCCCN23)cc1`, the CPE inhibition was 16.4% (active).

For the compound `O=C(CSc1ccccc1)Nc1cc(Cl)ccc1Oc1ccccc1`, the CPE inhibition is 3.48%.

Take `Cc1ccc(NC(=S)c2ccccc2)cc1`: the CPE inhibition result was “inactive”.

`O=C1C(Cc2ccc(Br)cc2)SC(=Nc2ccccc2)N1c1ccccc1` (stereo not drawn): the CPE inhibition was 12.3% (active).

Consider `NNc1nc(-c2ccccc2)nc2sc3c(c12)CCCC3`, for which the CPE inhibition entry is “inactive”.

`CC1CCN(C(=O)CCc2ccc(Oc3cc([N+](=O)[O-])cc([N+](=O)[O-])c3)cc2)CC1`: the CPE inhibition was 6.92%.

`CC(C)(C)NC(=O)COC(=O)c1ccccc1Nc1ccc(SC(F)F)cc1`: the CPE inhibition is 16.6% (active).

For the compound `NC(=O)C1(NC(=O)[C@@H]2CC3(CC(c4cccc(NC(=O)[C@@H]5CCC(=O)N5)c4)=NO3)CN2C(=O)c2cnccn2)CC1` (stereo partly drawn), the CPE inhibition is 0.745%.

Turning to `Nn1cnc2c(c1=O)C1(CCCCC1)Cc1ccccc1-2`, the CPE inhibition was 0.27%.

(Values after PubChem BioAssay AID540333 (Southern Research Specialized Biocontainment Screening …, 2011).)
